Assay outcomes deposited in PubChem BioAssay by The Scripps Research Institute Molecular Screening Center.
In the library only some 3.4% were active in any assay of this set; here they are far more common.
GPR151 ag – human GPR151 activation; Q8TDV0; PathHunter beta-arrestin GPR151 cells, luminescence; activation, % at 11.2 µM; 1% of 650,000 active; AID 1508602; in the data active means activation above about 4.9%;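 further: 0% = median of compound wells and 100% = cells with positive control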
MITF inh – human MITF inhibition, primary screen; O75030; AlphaScreen MITF homodimerization, bead proximity signal; inhibition, % at 2.6 µM; 0.91% of 650,000 active; AID 1259374; in the data active means inhibition above about 50%;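 further: 0% = vehicle wells with protein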
TEAD-YAP inh – TEAD-YAP interaction inhibition. HEK-TIYL cells, TEAD-Gal4/YAP UAS-luciferase luminescence. inhibition, % at 9.12 µM. 1.4% of 640,000 active. AID 1259422; in the data active means inhibition above about 32%;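 further: 0% = median of test compound wells and 100% = reference inhibitor wells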
FBW7 activator – activators of human E3 ligase FBW7. Q969H0. normalized activity (activation), % at 26.1 µM. AlphaScreen FBW7–phospho-cyclin E peptide binding, activator screen. AID 1259310. 0.13% of 650,000 active; in the data active means normalized activity above about 1.9%;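 further: purified mutant Fbw7 with reduced substrate affinity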
GPR151 confirm – human GPR151 activation, confirmation screen; shares compounds with GPR151 ag; GPR151 PathHunter beta-arrestin cells, luminescence, 90 min; % of EA-reagent control over plate median; activation, % at 11.2 µM; 6,700 tested, under 10 active; AID 1508609;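 active means mean percent activation across replicates above the confirmation screen cutoff of 4.91%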
GPR119 counter – GPR119 activation, counter-screen for GPR151 activators. shares compounds with GPR151 ag. AID 1508611. activation, % at 11.2 µM. 0.3% of 6,700 active. GPR119 PathHunter beta-arrestin cells, luminescence, 90 min; 0 = compound-well median, 100 = enzyme-acceptor control;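 active means mean percent activation in the counterscreen above 29.09%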;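 further: counterscreen on off-target GPR119 to flag nonselective hits from the GPR151 activator screen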
Target sequence (Q8TDV5 whole entry, looked up): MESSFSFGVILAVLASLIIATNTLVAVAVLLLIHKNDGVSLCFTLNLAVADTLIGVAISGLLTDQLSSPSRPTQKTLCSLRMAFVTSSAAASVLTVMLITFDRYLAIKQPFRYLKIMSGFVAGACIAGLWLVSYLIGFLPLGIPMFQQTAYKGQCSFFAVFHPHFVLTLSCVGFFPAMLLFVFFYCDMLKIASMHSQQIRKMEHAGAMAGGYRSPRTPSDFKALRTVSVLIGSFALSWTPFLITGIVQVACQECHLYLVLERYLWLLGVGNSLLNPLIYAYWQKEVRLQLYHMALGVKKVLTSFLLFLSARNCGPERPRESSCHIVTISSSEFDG
* = called active by the depositor.

Screening O=C(O)CNS(=O)(=O)c1ccc(Br)s1 returned GPR151 ag 1.2, MITF inh 3.2, TEAD-YAP inh -2.4 and FBW7 activator 0.1.
Screening CC(C)NC(=O)C(=O)NNC(=O)c1ccc(C(C)(C)C)cc1 returned GPR151 ag 5.7*, MITF inh -3.8, TEAD-YAP inh -5.6, FBW7 activator 0.1, GPR151 confirm -0.9 and GPR119 counter -1.2.
`CC12CCCCC1c1ccccc1C(=O)N2` (centres undefined) gave GPR151 ag -1.3, MITF inh 8.4, TEAD-YAP inh -1.8 and FBW7 activator 0.1.
Screening Cn1ccc2cc(-c3cc(NCCCN4CCCC4=O)ncn3)ccc21 returned GPR151 ag 11.4*, MITF inh -17.0, TEAD-YAP inh 0.9, FBW7 activator -0.2, GPR151 confirm 0.1 and GPR119 counter 1.0.
CCCOc1ccc(NC(=O)C2CC(=O)N(CC)C(=Nc3ccc(C)c(C)c3)S2)cc1 (centres undefined) was read as GPR151 ag 7.3*, MITF inh 8.0, TEAD-YAP inh -3.2, FBW7 activator 0.1, GPR151 confirm 2.7 and GPR119 counter 12.9.
Screening CCCCOC(C)n1cc(Cl)c(=O)[nH]c1=O (centres undefined) returned GPR151 ag 5.1*, MITF inh 8.2, TEAD-YAP inh 6.9, FBW7 activator 0.1, GPR151 confirm 0.5 and GPR119 counter -2.0.
`O=C(COc1ccc(F)cc1)Nc1ccc(Cl)cn1` gave GPR151 ag 18.5*, MITF inh 0.1, TEAD-YAP inh -32.7, FBW7 activator -0.2, GPR151 confirm -0.5 and GPR119 counter -8.1.
For COc1ccc(C=O)cc1CSc1ccccn1 the results were GPR151 ag 5.3*, MITF inh 8.8, TEAD-YAP inh 12.2, FBW7 activator 0.0, GPR151 confirm -0.6 and GPR119 counter -5.6.
For C[C@@H]1CC[C@H]2C(=O)O[C@@H](COc3ccc(C(C)(C)C)cc3)CN2[C@@H]1c1ccc(Br)cc1 the results were GPR151 ag 5.4*, MITF inh 16.8, FBW7 activator -0.1, GPR151 confirm -0.6 and GPR119 counter -9.0.
For N#CC1=C(N)OC2=C(C(=O)CC(c3ccccc3)C2)C1c1ccc([N+](=O)[O-])s1 (centres undefined) the results were GPR151 ag 1.0, MITF inh 8.5, TEAD-YAP inh 7.9 and FBW7 activator 0.3.
`COc1ccccc1NC(=O)NCc1nc(N)n(C(=O)Nc2ccccc2OC)n1` gave GPR151 ag 5.2*, MITF inh -10.0, TEAD-YAP inh 2.9, FBW7 activator 0.0, GPR151 confirm -0.3 and GPR119 counter 4.8.
CC12CC3CC(C1)CC(C(=O)Nc1nn[nH]n1)(C3)C2 was read as GPR151 ag -1.3, MITF inh -1.1, TEAD-YAP inh 7.8 and FBW7 activator -0.3.
`CS(=O)(=O)N(Cc1ccccc1)c1ccc(C(=O)NCc2ccncc2)cc1` gave GPR151 ag 1.8, MITF inh -2.2, TEAD-YAP inh -1.7 and FBW7 activator -0.1.
`CN(C(=O)c1ccc(F)cc1)c1ccccc1C(=O)NCc1ccccc1` gave GPR151 ag 9.0*, MITF inh 0.5, TEAD-YAP inh 7.7, FBW7 activator 0.0, GPR151 confirm 0.8 and GPR119 counter 14.1.
Cc1c(C2=N/C(=C/c3cccc(F)c3)C(=O)O2)cccc1[N+](=O)[O-] was read as GPR151 ag 0.7, MITF inh 14.4, TEAD-YAP inh -1.9 and FBW7 activator 0.2.
Screening Cn1c(=O)c2ncn(CC(=O)Nc3ccc(C(=O)O)cc3)c2n(C)c1=O returned GPR151 ag 5.2*, MITF inh 1.2, TEAD-YAP inh -3.7, FBW7 activator 0.1, GPR151 confirm -0.2 and GPR119 counter 3.5.
CC1=CC(C)(C)N(S(=O)(=O)c2ccc(C)cc2)c2ccc(Cl)cc21 was read as GPR151 ag -0.1, MITF inh -5.7, TEAD-YAP inh 27.3 and FBW7 activator 0.0.
CC[C@H](C)[C@@H]1NC(=O)[C@@H]2C[C@H](NC(=O)Nc3cccc(Cl)c3)CN2C1=O was read as GPR151 ag 5.3*, MITF inh -10.4, TEAD-YAP inh -20.9, FBW7 activator 0.0, GPR151 confirm -0.2 and GPR119 counter 8.6.
`COc1ccc(C2C(C(C)=O)=C(C)N=c3s/c(=C/c4ccccc4)c(=O)n32)cc1` (centres undefined) gave GPR151 ag 8.8*, MITF inh 8.1, TEAD-YAP inh 3.6, FBW7 activator -0.1, GPR151 confirm -0.8 and GPR119 counter -4.8.
`COc1ccc(-c2cc(=O)c3cc(OCC(=O)Nc4ccccc4)ccc3o2)cc1` gave GPR151 ag -1.3, MITF inh 3.6, TEAD-YAP inh -6.4 and FBW7 activator 0.6.
`COc1ccccc1C1N(c2cc(Cl)ccc2OC)C(=O)C2CCCN21` (centres undefined) gave GPR151 ag 6.8*, MITF inh 3.9, TEAD-YAP inh 1.3, FBW7 activator 0.0, GPR151 confirm -0.6 and GPR119 counter -7.6.
CC(C)[C@H](NC(=O)c1ccc(F)cc1)C(=O)OCC(=O)Nc1ccc(C#N)cc1 was read as GPR151 ag 7.4*, MITF inh 2.1, TEAD-YAP inh -6.5, FBW7 activator -0.1, GPR151 confirm -0.5 and GPR119 counter -11.7.
`CCc1ccccc1OCC(=O)NCc1ccccc1` gave GPR151 ag 5.8*, MITF inh 12.3, TEAD-YAP inh -5.0, FBW7 activator 0.7, GPR151 confirm -0.4 and GPR119 counter 0.2.
For Cn1cccc1CNC(=O)CN1C(=O)c2ccccc2C1=O the results were GPR151 ag -2.4, MITF inh 5.8, TEAD-YAP inh 14.3 and FBW7 activator 0.8.
For Cc1cccc(Oc2ccc(NC(=O)CCC(=O)O)cc2)c1 the results were GPR151 ag 0.3, MITF inh -6.7, TEAD-YAP inh -3.3 and FBW7 activator 0.0.
For CCCCCOc1ccc(OC(=O)c2cccc(C(=O)Oc3ccc(OCCCCC)cc3)n2)cc1 the results were GPR151 ag 0.1, MITF inh -9.2, TEAD-YAP inh 3.1 and FBW7 activator -0.1.
Screening CN1C(=O)/C(=c2\sc3nc(=O)c(Cc4ccccc4)nn3c2=O)c2ccccc21 returned GPR151 ag 5.5*, MITF inh 15.3, TEAD-YAP inh 3.4, FBW7 activator 0.1, GPR151 confirm 0.2 and GPR119 counter 4.2.
For O=C(NC1(C(F)(F)F)NC(=O)N(Cc2ccco2)C1=O)c1ccccc1F (centres undefined) the results were GPR151 ag 0.2, MITF inh -5.4, TEAD-YAP inh 8.4 and FBW7 activator -0.1.
